# Measurements: ChEMBL document CHEMBL3988442, “University of Dundee, Small-Polar-MMV Screening Library” (2021)
# In all, about 69,000 compounds went through this assay and about 1,000 (1.4%) showed an effect of 50% or more. The entries come from a sample that favours strong results as a whole.
# Test system: Leishmania donovani
# Test: Leishmania intramacrophage assay
# Format: functional, organism-based
# Parameters: scale not given: in the data most compounds retested in dose-response had high values
smiles,measurement,setting,value
CCN(CC)C1CCN(C(=O)NCc2cccc(-n3ccnc3)c2)C1 (configuration not stated),Percent Effect,"30.3 µM, […]",23.85%
Cl.O=C(N1CCCC1)C1(Cc2ccc(-c3cccs3)cc2)CCNC1 (configuration not stated),Percent Effect,"30.3 µM, […]",86.38%
Cl.O=C(O)C1(Cc2cccc(-c3cccs3)c2)CCCNC1 (configuration not stated),Percent Effect,"30.3 µM, […]",29.13%
Cl.O=C(O)C1(Cc2ccc(-c3cccs3)cc2)CCNC1 (configuration not stated),Percent Effect,"30.3 µM, […]",44.48%
O=C(NCc1cc[nH]n1)NCC(O)c1ccc(F)cc1F (configuration not stated),Percent Effect,"30 µM, 30.03 µM",9.759%
O=C(c1cnccn1)N1CCCC(C2=Nc3ccccc3S(=O)(=O)N2)C1 (configuration not stated),Percent Effect,"30.3 µM, […]",-20.53%
O=C1CCC(=O)N1c1nn(Cc2cccc(F)c2)cc1Cl,Percent Effect,"30.3 µM, […]",-1.051%
CC(C)CN1CC(C(=O)NCCNc2ncccn2)CC1=O (configuration not stated),Percent Effect,"30.3 µM, […]",7.647%
COCC(=O)N1CCCn2c(CN3CCCC3=O)nnc2C1,Percent Effect,"30.3 µM, […]",51.47%
COCC(=O)N1CCCn2c(CN3CCCC3)nnc2C1,Percent Effect,"30.3 µM, […]",44.76%
COCC(=O)N1CCCn2c(CN3CCCCC3)nnc2C1.O=C(O)C(F)(F)F,Percent Effect,"30 µM, 30.03 µM",-9.377%
CCOc1ccc(C(=O)NS(=O)(=O)c2cncc(Br)c2)cc1OC,Percent Effect,"30 µM, 30.03 µM",20.52%
CCOCCN(CCOCC)c1nc(C)nc2sccc12,Percent Effect,"30.3 µM, […]",93.26%
CCCN(CCOC)c1nc(C)nc2sccc12,Percent Effect,"30.3 µM, […]",19.01%
COCCN(Cc1sccc1C)c1nc(C)nc2sccc12,Percent Effect,"30.3 µM, […]",13.95%
Cc1nnc(SCCNC(=O)Cn2cnc3ccccc3c2=O)s1,Percent Effect,"30.3 µM, […]",15.09%
COc1cc(N2CCC3(CCN(Cc4csc(C)n4)C3=O)C2)ncn1.O=C(O)C(F)(F)F (configuration not stated),Percent Effect,"30.3 µM, […]",55.45%
COc1cc(N2CCC3(CCN(Cc4csc(C)n4)C3)CC2)ncn1.O=C(O)C(F)(F)F,Percent Effect,"30.3 µM, […]",30.69%
Cc1cnc(N2CCC3(CCN(Cc4csc(C)n4)C3=O)C2)nc1.O=C(O)C(F)(F)F (configuration not stated),Percent Effect,"30.3 µM, […]",19.08%
COCCCn1c(CN2CCSCC2)cnc1S(=O)(=O)C1CCCC1,Percent Effect,"30.3 µM, […]",17.55%
CCc1nc2n(n1)CC(NCC(=O)Nc1ccc(Cl)cn1)CC2 (configuration not stated),Percent Effect,"30 µM, 30.03 µM",11.34%
CC(C)C[C@H](N)COc1cccc(F)c1Oc1ccccc1,Percent Effect,"30.3 µM, […]",56.67%
CC(CNS(C)(=O)=O)Oc1cccc(Cl)c1 (configuration not stated),Percent Effect,"30.3 µM, […]",6.182%
CCOc1ccccc1C(N)CC(C)C (configuration not stated),Percent Effect,"30.3 µM, […]",19.23%
COc1ccccc1C(N)CC(C)C (configuration not stated),Percent Effect,"30.3 µM, […]",3.977%
CC(C)C[C@H](N)COc1cccc(F)c1Oc1cccc(Cl)c1,Percent Effect,"30.3 µM, […]",98.08%
CC(CNS(N)(=O)=O)Oc1cccc(Cl)c1 (configuration not stated),Percent Effect,"30.3 µM, […]",5.132%
CCCOc1ccccc1C(N)CC(C)C (configuration not stated),Percent Effect,"30.3 µM, […]",24.69%
CC(C)COc1ccccc1C(N)CC(C)C (configuration not stated),Percent Effect,"30.3 µM, […]",23.51%
CC(C)C[C@H](N)COc1cccc(F)c1Oc1ccc(Cl)cc1,Percent Effect,"30.3 µM, […]",96.61%
NCc1ccc(Oc2cccc(Cl)c2Cl)cc1,Percent Effect,"30.3 µM, […]",17.28%
CNCc1cc(F)ccc1Oc1ccc(Cl)cc1,Percent Effect,"30.3 µM, […]",-3.595%
Cc1ccc(Oc2c(F)cccc2OC[C@@H](N)CC(C)C)cc1,Percent Effect,"30.3 µM, […]",95.01%
CCn1c(NCc2ccco2)nc2c(C)nn(C)c2c1=O,Percent Effect,"30 µM, 30.03 µM",16.24%
Cc1cc(CN2CCN(C(C)C)C(CCO)C2)[nH]n1 (configuration not stated),Percent Effect,"30.3 µM, […]",0.4197%
c1ccc(Cc2nnc([C@H]3CCN(C4CCCCC4)C3)o2)cc1,Percent Effect,"30.3 µM, […]",11.62%
COc1ccccc1-n1nc(CC(C)C)nc1CSc1nnc(N)s1,Percent Effect,"30.3 µM, […]",13.73%
CN(C)C(=O)COC[C@]12COC[C@H]1CN(C1CCCC1)C2.O=C(O)C(F)(F)F,Percent Effect,"30.3 µM, […]",40.35%
CC(C)(C)NC(=O)CN1CCNCC1.Cl.Cl,Percent Effect,"30.3 µM, […]",11.16%
O=C(O)C(F)(F)F.O=C1CC2(CCN(CC3CC3)C2)CN1c1ccc2c(c1)OCO2 (configuration not stated),Percent Effect,"30 µM, 30.03 µM",25.29%
Cc1c(C(C)N)cnn1-c1cccc2ccccc12 (configuration not stated),Percent Effect,"30.3 µM, […]",22.69%
Cc1ccc(-c2noc(CCC(=O)NC(C)Cn3cccn3)n2)cc1 (configuration not stated),Percent Effect,"30.3 µM, […]",22.16%
Cn1cc(NS(=O)(=O)c2ccc(C(F)(F)F)cc2)ccc1=O,Percent Effect,30 µM,-2.5%
CCCc1ccc(S(=O)(=O)Nc2ccc(=O)n(C)c2)cc1,Percent Effect,30 µM,20.55%
Cc1ccc(S(=O)(=O)Nc2ccc(=O)n(C)c2)cc1,Percent Effect,"30 µM, 30.03 µM",54.33%
CCN1CC2(CC1=O)CN(Cc1ccoc1)CCN(C(=O)C(C)C)C2 (configuration not stated),Percent Effect,"30.3 µM, […]",8.034%
O=C(c1ccc(Br)o1)N1CCN(Cc2ccc(OC(F)(F)F)cc2)CC1,Percent Effect,"30 µM, 30.03 µM",31.07%
CN(CC(=O)Nc1cccc(F)c1)Cc1nc(N)nc(N(C)C)n1,Percent Effect,"30.3 µM, […]",21.77%
CN(CCc1cccc2ccccc12)Cc1nc(N)nc(N(C)C)n1,Percent Effect,"30.3 µM, […]",94.18%
CN(Cc1nc(N)nc(N(C)C)n1)Cc1cccc2ccccc12,Percent Effect,"30.3 µM, […]",1.643%
Cc1ccc(CN2CCCC3(CCN(S(C)(=O)=O)C3)C2)o1.O=C(O)C(F)(F)F (configuration not stated),Percent Effect,"30 µM, 30.03 µM",4.141%
COCc1cc(NCCCSc2nnc(C)s2)ncn1,Percent Effect,"30.3 µM, […]",26.84%
COc1cc(NCCCSc2nnc(C)s2)ncn1,Percent Effect,"30.3 µM, […]",57.45%
Cc1nnc(SCCCNc2cc(C3CC3)ncn2)s1,Percent Effect,"30.3 µM, […]",31.22%
Cc1nnc2n1CCN(C(=O)COCCOc1ccccc1)C2,Percent Effect,"30 µM, 30.03 µM",16.55%
Cc1cc(CN2CCCC(C)(CO)C2)ccc1F (configuration not stated),Percent Effect,"30 µM, 30.03 µM",31.69%
Cc1nc(C)n(CC2CN(Cc3noc(C4CC4)n3)CCO2)n1 (configuration not stated),Percent Effect,"30.3 µM, […]",-6.202%
Cc1cnc(CCNC(=O)C2CCN(S(=O)(=O)c3ccc(F)cc3)C2)s1 (configuration not stated),Percent Effect,"30.3 µM, […]",33.75%
COCCN1CCC(CN(CC2CCCO2)C(=O)Cn2cccn2)CC1 (configuration not stated),Percent Effect,"30.3 µM, […]",58.18%
COCCN1CCC(CN(CC2CCCO2)C(=O)Cc2cccs2)CC1 (configuration not stated),Percent Effect,"30.3 µM, […]",8.21%
COCCN1CCC(CN(CC2CCCO2)C(=O)COC)CC1 (configuration not stated),Percent Effect,"30 µM, 30.03 µM",-10.91%
Cc1nc(NC(=O)N2CCCC(C(C)(C)O)C2)nn1C (configuration not stated),Percent Effect,"30.3 µM, […]",-6.912%
O=C(C1CC2(CCNCC2)CN1)N1CCN(c2ccccc2)CC1 (configuration not stated),Percent Effect,"30.3 µM, […]",-6.874%
Cc1cccc(N2CCN(C(=O)C3CC4(CCNCC4)CN3)CC2)n1 (configuration not stated),Percent Effect,"30.3 µM, […]",82.82%
Cc1cnccc1N1CCN(C(=O)C2CC3(CCNCC3)CN2)CC1 (configuration not stated),Percent Effect,"30.3 µM, […]",-56.52%
Cc1cccc(-c2nc(C)nn2CN2CCC3(CC2)OCCO3)c1,Percent Effect,"30.3 µM, […]",-6.145%
CCCc1nnc(SCc2cc(=O)n3c4c(sc3n2)CCCC4)[nH]1,Percent Effect,"30.3 µM, […]",1.73%
CCc1nnc(SCc2cc(=O)n3c4c(sc3n2)CCCC4)[nH]1,Percent Effect,"30.3 µM, […]",54.93%
Cc1nnc(SCc2cc(=O)n3c4c(sc3n2)CCCC4)[nH]1,Percent Effect,"30.3 µM, […]",36.41%
CN[C@@H]1CCC[C@@H](Oc2ccccc2Oc2ccc(C)cc2)[C@@H]1O,Percent Effect,"30.3 µM, […]",98.74%
COCC1CCN(S(=O)(=O)N2C[C@H](c3ccccc3)[C@@H](N)C2)CC1,Percent Effect,"30.3 µM, […]",12.44%
Cc1occc1C(=O)N1C[C@@H](C(=O)N2CCCCO2)C[C@H]2OCC[C@H]21,Percent Effect,"30.3 µM, […]",22.98%
CN(CC(=O)Nc1cc(-c2cc(Cl)cc(Cl)c2)[nH]n1)S(C)(=O)=O,Percent Effect,"30.3 µM, […]",5.087%
CN(CC(=O)Nc1cc(CC2CCCCC2)n[nH]1)S(C)(=O)=O,Percent Effect,"30.3 µM, […]",66.78%
CN(CC(=O)Nc1cc(C(C)(C)C)n[nH]1)S(C)(=O)=O,Percent Effect,"30.3 µM, […]",-19.26%
Cc1nc(CN2CCCC2c2c(C)nn(C)c2Cl)no1 (configuration not stated),Percent Effect,"30 µM, 30.03 µM",17.3%
CN(C)Cc1cc(C2CCCCN2S(=O)(=O)Cc2ccccc2)nn1C.Cl (configuration not stated),Percent Effect,"30.3 µM, […]",-6.731%
CC(NCC(N)=O)c1c(F)cccc1Cl (configuration not stated),Percent Effect,"30.3 µM, […]",61.56%
CNC(=O)NC(C)c1c(F)cccc1Cl (configuration not stated),Percent Effect,"30.3 µM, […]",-84.02%
CC(C)NC(=O)CNC(C)c1c(F)cccc1Cl (configuration not stated),Percent Effect,"30.3 µM, […]",-24.44%
Cn1c(-c2ccccc2Cl)nc2cc(C(=O)NCC3(CO)CC3)cnc21,Percent Effect,"30.3 µM, […]",6.788%
O=c1n(CCNCc2cccc3ccccc23)nc2ccccn12,Percent Effect,"30.3 µM, […]",37.73%
CCC(O)c1nc2c([nH]1)CC(C)(C)CNC2=O (configuration not stated),Percent Effect,"30.3 µM, […]",4.98%
Cn1ncc2c1C(COCC1CC1)CN(Cc1ccoc1)C2 (configuration not stated),Percent Effect,"30 µM, 30.03 µM",18.09%
O=C(NCCN1CCC(c2cccs2)CC1)Nc1cccs1,Percent Effect,"30 µM, 30.03 µM",29.53%
CC(=O)NCCN1CCC(c2cccs2)CC1,Percent Effect,"30 µM, 30.03 µM",14.89%
O=C(NCCc1ccccc1)NCCN1CCC(c2cccs2)CC1,Percent Effect,"30.3 µM, […]",51.71%
COCC(=O)NC1CC2(CCN(Cc3ccco3)CC2)c2ccccc21.O=C(O)C(F)(F)F (configuration not stated),Percent Effect,"30 µM, 30.03 µM",-18.66%
CCOCC1CCN(C(=O)Nc2ccc(-c3csnn3)cc2)C1 (configuration not stated),Percent Effect,"30.3 µM, […]",-4.056%
CCCC(=O)NC1CCN(c2ccccc2S(=O)(=O)CC)CC1,Percent Effect,30 µM,-8.378%
Cc1ccc(NCC2(O)CCNCC2)cc1C,Percent Effect,"30.3 µM, […]",-19.76%
Cc1ccc(C2(CN3CCN(c4ncccn4)CC3)CCNCC2)nc1,Percent Effect,"30.3 µM, […]",-2.357%
Cc1ccccc1N1CCCN(CC2(O)CCCNC2)CC1 (configuration not stated),Percent Effect,"30.3 µM, […]",97.82%
CSCC(=O)N1CCCN(c2ccccc2C)CC1,Percent Effect,"30 µM, 30.03 µM",12.81%
Cc1ccc(C)c(N2CCN(CC3(O)CCNC3)CC2)c1 (configuration not stated),Percent Effect,"30.3 µM, […]",98.99%
CCOc1ccccc1N1CCN(CC2(O)CCCNC2)CC1 (configuration not stated),Percent Effect,"30.3 µM, […]",12.99%
OC(CNCCc1nnc2ccccn12)c1ccc2c(c1)OCO2 (configuration not stated),Percent Effect,"30.3 µM, […]",14.08%
CCn1c(CN2CCCC2)nnc1C1CCN(Cc2ccc(C)o2)CC1,Percent Effect,"30 µM, 30.03 µM",43.06%
CC[C@@]1(O)CCN(C(=O)CCSCc2ccc(F)cc2)C[C@H]1O,Percent Effect,"30.3 µM, […]",-8.433%
CCc1cnc(CN(C)C2CCN(CC3CCN(C(C)=O)CC3)C2)o1 (configuration not stated),Percent Effect,"30.3 µM, […]",21.9%
CCc1cnc(CN(C)C2CCN(CC3CCC3)C2)o1 (configuration not stated),Percent Effect,"30.3 µM, […]",50.08%
CCc1cnc(CN(C)C2CCN(CC3CCOCC3)C2)o1 (configuration not stated),Percent Effect,"30.3 µM, […]",46.35%
CC1(C)CN(Cc2csc(CS(C)(=O)=O)n2)Cc2ccccc21,Percent Effect,"30.3 µM, […]",-3.043%
Cc1cccc(N2CCN(CCNC(=O)c3ccnn3C)CC2)c1,Percent Effect,"30 µM, 30.03 µM",32.04%
Fc1ccc(C(CNc2ccncn2)N2CCCC2)cc1 (configuration not stated),Percent Effect,"30.3 µM, […]",64.07%
Fc1ccc(C(CNc2ccncn2)N2CCCCC2)cc1 (configuration not stated),Percent Effect,"30.3 µM, […]",33.33%
Fc1ccccc1C(CNc1ccncn1)N1CCCC1 (configuration not stated),Percent Effect,"30.3 µM, […]",13.69%
